# The supplement of paper PMC3334620
# Over roughly 33,000 sequences, “E-score (-0.5 to 0.5)” has its median near -0.012; the highest 2% begin near 0.29. This excerpt belongs to a sample that is enriched for the highest values.
# Biological target: T1, Ybr033w (UniProt P38073)
# T1 sequence: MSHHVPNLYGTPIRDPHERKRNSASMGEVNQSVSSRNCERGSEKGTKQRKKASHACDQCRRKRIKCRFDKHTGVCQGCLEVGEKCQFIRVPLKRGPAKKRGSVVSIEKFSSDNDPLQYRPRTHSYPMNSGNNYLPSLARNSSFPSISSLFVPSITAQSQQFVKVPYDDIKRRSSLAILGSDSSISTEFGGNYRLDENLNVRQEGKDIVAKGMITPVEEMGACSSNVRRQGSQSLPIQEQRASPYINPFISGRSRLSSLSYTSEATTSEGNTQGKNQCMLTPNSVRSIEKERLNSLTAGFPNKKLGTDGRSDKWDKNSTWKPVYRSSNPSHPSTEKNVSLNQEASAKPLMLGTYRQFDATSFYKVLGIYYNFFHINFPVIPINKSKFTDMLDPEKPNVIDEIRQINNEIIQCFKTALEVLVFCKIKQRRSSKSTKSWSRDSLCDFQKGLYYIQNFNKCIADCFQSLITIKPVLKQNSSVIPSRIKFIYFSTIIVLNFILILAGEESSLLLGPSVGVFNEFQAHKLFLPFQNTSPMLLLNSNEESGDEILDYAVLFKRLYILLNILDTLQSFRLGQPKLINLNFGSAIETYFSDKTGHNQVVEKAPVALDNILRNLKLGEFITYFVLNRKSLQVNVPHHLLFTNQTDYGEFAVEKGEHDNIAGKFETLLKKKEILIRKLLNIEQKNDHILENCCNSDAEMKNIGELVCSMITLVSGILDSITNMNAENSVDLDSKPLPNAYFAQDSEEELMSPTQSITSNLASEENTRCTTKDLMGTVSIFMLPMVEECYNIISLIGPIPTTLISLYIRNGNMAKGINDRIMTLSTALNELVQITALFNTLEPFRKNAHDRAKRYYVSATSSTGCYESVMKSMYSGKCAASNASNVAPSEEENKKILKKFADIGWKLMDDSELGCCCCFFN
# Experiment: PBM E-score (8-mer binding enrichment) (E-score (-0.5 to 0.5)); higher = stronger / more preferred TF binding
# Conditions: protein concentration: 200 nM; construct: GST-full length
# Description: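 Universal 'all 10-mer' protein binding microarrays (Agilent AMADID 015681) probed with GST-tagged S. cerevisiae TFs (full-length or DBD) made by in vitro transcription/translation (PURExpress), about 100-200 nM. Bound TF was detected with fluorescent anti-GST. Each ungapped 8-mer (which stands for itself and its reverse complement) is scored by the PBM enrichment score (E-score), a modified Wilcoxon-Mann-Whitney statistic from -0.5 to +0.5, computed with the Universal PBM Analysis Suite. Scale: above 0.35 generally sequence-specific binding.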
row,Sequence,PBM E-score
1,GCCTTTCC,-0.254
2,AAGATATC,0.117
3,AAACTTCG,0.0988
4,AAAATAGA,0.332
5,AACAATTC,0.205
6,TCGTCCAA,0.0311
7,ATAATTCA,0.241
8,GAATTATA,0.307
9,AATCACCG,-0.0481
10,AATGCGAG,0.291
11,AATCTTCT,0.132
12,ACGGGCTA,-0.252
13,CACACTGA,-0.19
14,CGGGGTAG,-0.177
15,AAATTAAC,0.251
16,ATTCCCCA,-0.0626
17,GGGACCCC,-0.33
18,CACCCCAG,0.0316
19,CCCCACAA,-0.229
20,ATATTGTC,0.215
21,CTATCCAG,0.062
22,CTATGCGA,-0.0724

row,Sequence,PBM E-score
1,CTATTTAA,0.022
2,AGGAACAA,0.402
3,ATTCCGAC,0.157
4,CGGGTGCC,-0.151
5,CCCGGTTC,-0.0468
6,CAAAATTG,0.0527
7,CCATATTA,0.146
8,TAAGTGAA,0.293
9,ACTAACCC,0.0277
10,AATTTACA,0.134
11,ACTAAATA,0.322
12,CCGGATAC,-0.0612
13,GCGGATAA,0.416
14,ATTTCTTA,0.195
15,ATTCCGGA,0.387
16,ATAGCTAT,0.13
17,ATAATTAT,0.372
18,ATACAAAC,0.306
19,AGAGTAGG,0.0322
20,TAAAGGTA,0.0512
21,CAATACTC,0.193
22,AAACGGAC,-0.102

row,Sequence,PBM E-score
1,CTGGCCTA,-0.0592
2,CGCAGGGA,-0.202
3,ATTTACCG,0.132
4,GTCGTTTA,0.0819
5,ACCATCTA,0.0217
6,AATACATG,0.222
7,AATAATAG,0.202
8,CTCCACAA,0.0525
9,CCATTTAG,-0.056
10,AGGGATTA,0.187
11,ACTCAGAA,0.11
12,CTCCTCGC,-0.257
13,CGTAGTCA,-0.186
14,GACACACC,-0.0728
15,TGGAAACA,-0.0929
16,CCTATTCG,-0.149
17,AAAGGAAC,0.163
18,ACGCGCGC,-0.0247
19,AACTTAAT,0.314
20,GATTCTGC,0.0635
21,CGATTATC,0.07
22,AACTATAG,0.104

row,Sequence,PBM E-score
1,TAATTTAA,0.343
2,AGTAGTTC,0.307
3,ACTTTTAA,0.125
4,AAGGGGCT,-0.163
5,AACTTGAT,0.333
6,CCTGAGCA,-0.075
7,AAATTGTA,0.22
8,GTTTTCCA,0.215
9,TTAAGGAA,0.218
10,ATTAGATG,0.329
11,CTGCCCAC,-0.165
12,GTGCTGGA,-0.0549
13,TAAAAATA,0.285
14,CTAGAGGA,-0.102
15,CTGTCTCC,0.00722
16,AAACTTCA,0.293
17,CATTACAA,0.19
18,CGGGGAAA,0.212
19,CCAAGTCA,-0.0141
20,AATTGACG,-0.0634
